Not all results are given here.
aSyn UTR act – Activators via SNCA 5'UTR binding, MLPCN | alpha-synuclein 5'UTR reporter, activators screen | activity score, % (tested at 7.5 µM), hits read low | 7.1% of 300,000 active | AID 1814; in the data active = activity score below about -60%
Hits are given with their value; . = inactive.

SMILES | aSyn UTR act
C#CCSc1nnc(-c2ccc([N+](=O)[O-])cc2)o1 | -151
COc1ccc(-c2nnc(N(C)C(=O)c3cccnc3)s2)cc1 | -108
COc1cc(/C=C2/C(=N)N3N=C(CC(=O)N4CCOCC4)SC3=NC2=O)ccc1OCc1ccccc1 | -129
CC1=C(C)/C(=N\OS(=O)(=O)c2ccccc2)C=CC1=O | -79.9
Cc1ccc(NC(=O)O/N=C/c2ccc(N(C)C)cc2)cc1 | -71
O=C(Nc1nc2ccccc2s1)c1cccc(S(=O)(=O)N2CCc3ccccc32)c1 | -64.5
Cc1occc1-c1nnc(-c2cc([N+](=O)[O-])cc([N+](=O)[O-])c2)o1 | -133
CC(=O)N1N=C(c2ccc(C)cc2)OC1c1ccc(Br)cc1 (stereo not given) | -174
Cc1ccc(-n2nc3ccc(NC(=O)c4cccc([N+](=O)[O-])c4C)cc3n2)cc1 | -66
CC(=O)NC(c1cccc([N+](=O)[O-])c1)c1ccc2cccnc2c1O (stereo not given) | .
Cc1nc(OCC(C)C)c2sc3nc4c(cc3c2n1)COC(C)(C)C4 | -130
O=C(c1cc2ccccc2oc1=O)N(c1ccccc1)C1C=CS(=O)(=O)C1 (stereo not given) | -102.4
O=S1(=O)CCN2C=C(Br)C=C(Br)C2=N1 | -71.9
COCC1CCCN(C(=O)c2cc(COc3cncc(Cl)c3)on2)C1 (stereo not given) | -137
COc1ccc2c(COC(=O)c3n[nH]c4ccccc34)cc(=O)oc2c1 | -180.4
Cc1ccc(C(=O)O/N=C(\N)c2cccc([N+](=O)[O-])c2)cc1 | -218
COc1ccc(NC(C)c2ccccc2)cc1 (stereo not given) | -91
CCCC(=O)Nc1ccc2nn(-c3ccc(OC)cc3)nc2c1 | -121
CCCn1c(Sc2nnnn2-c2ccccc2)n[nH]c1=O | -98.1
Cc1ccccc1-c1nnc(-c2ccc(Br)cc2)o1 | -175.0
CC(=O)c1c(C)[nH]c(C2=NNC(=NC(C)(C)C)SC2)c1C | -97
COc1nc(C)ccc1-c1noc(-c2ccncc2)n1 | -125
CS(=O)(=O)Nc1cccc(-c2cnc3ccccc3n2)c1 | -153
O=C(NC(=S)NC1CCCC1)c1ccccc1 | -126.5
COC(=O)C1CCCCN1C(=O)c1ccc2oc(Cc3ccccc3)nc2c1 (stereo not given) | -87.9
SMILES | aSyn UTR act
Cc1ccc(NC(=O)COc2ccc3c(c2)CCC3)nc1 | -98
Cc1[nH]c2ccccc2c1N=Nc1cccc(C(=O)O)c1 | -96
Cc1ccc(-n2nc3c(=O)n(CCCC(=O)NCc4ccc(Cl)cc4)nc(C)c3c2C)cc1 | .
Cc1ccccc1-c1nc(-c2ccc(NC(=O)c3cccs3)cc2)no1 | -187
C#CCOCCOCCOCCNc1nc(N2CCN(C(=O)CCCCCCCCCCNC(=O)[C@H](CCCCN)n3cc(CCCC(=O)O)nn3)CC2)nc(N2CCN(C(=O)CCCCCCCCCCNC(=O)[C@H](CCCN=C(N)N)n3cc(C[C@@H](C)CC)nn3)CC2)n1 | -132.2
Cc1ccc(NC(=O)c2cncc(Br)c2)nc1 | -89
CC(C)NC(=O)c1ccc(-c2ccccc2C(F)(F)F)o1 | -130.7
CCOc1ccc2nc(NC(=O)CSc3nc(SC)ns3)sc2c1 | -167.1
CCOC(=O)c1sc(=NC(=O)c2ccccc2)n(C)c1C | -133.6
COc1ccc(-n2nc3c(N4CCC(C(=O)NCc5cccc(C)c5)CC4)nnc(C)c3c2C)cc1 | .
Cc1csc(NC(=O)c2cccn2C)n1 | -128
O=C(NC(=S)Nc1ccccc1)C1CCCCC1 | -63
Cc1cccc2cc(C#N)c(NCc3ccccc3)nc12 | -76
O=C(/C=C/c1ccccc1)c1ccccc1 | -104.9
Nc1nnc(SCc2coc(-c3ccc(Cl)cc3)n2)s1 | -118
CN(C)/C=C1\C(=O)N(c2ccc(Cl)cc2)CS1(=O)=O | -126
COc1ccc(-c2ccc(/C=C3/C(=N)N4C=CSC4=NC3=O)o2)c([N+](=O)[O-])c1 | -116
Cc1cc(O)cc(O)c1-c1onc(C(F)(F)F)c1-c1cscn1 | -78
CC(C)CC(=O)Nc1nnc(-c2ccco2)s1 | -151
C#C[C@]1(O)CC[C@H]2[C@@H]3CCc4cc(OC)ccc4[C@H]3CC[C@@]21C | -70
CCOCCCNC(=O)c1cccc(OC2CCN(S(C)(=O)=O)CC2)c1 | -151
Cc1ccc(-c2nnc(N(C)C(=O)c3cccnc3)s2)cc1 | -76
COc1ccc(CCC(=O)NCCOc2ccccc2Cl)cc1 | -91.8
O=C(COc1ccccc1)Nc1ccc(-c2nnc(-c3ccco3)o2)cc1 | -84
CCn1c2ccccc2c2nc3cc(OC)c(OC)cc3nc21 | -78
SMILES | aSyn UTR act
Nc1[nH]c(N=NC(=O)c2ccccc2O)c2ccccc12 | -150.3
COC(=O)c1ccc(NC(=O)c2cccc(Cl)c2)o1 | -86
CCc1ccc(C(=O)CSc2ncn[nH]2)cc1 | -115
O=[N+]([O-])C(/C=C(\Cl)[N+](=O)[O-])=C(N1CCCCC1)N1CCCCC1 | -69
COc1ccccc1NC(=O)NC(=O)c1ccccc1 | -137
CCN1CCN(/C=N/c2nc3c(s2)CCCC3)CC1 | .
O=C(/C=C/c1nc2ccccc2s1)N1CCCCCC1 | -107.1
Cc1ccc(NC(=O)c2ccc3c(c2)NC(=O)CS3)nc1 | -92.6
COc1ccc(NC(=O)c2ccc3c(c2)OCO3)cc1Cl | -145
O=C(NCc1ccccc1)C1CCN(S(=O)(=O)c2cc([N+](=O)[O-])ccc2Cl)CC1 | -66.7
O/N=C/c1ccccc1OCc1ccc(Cl)cc1 | -98
N#Cc1ccsc1NC(=O)COC(=O)c1ccc2ccccc2c1 | -203
COc1ccc2nc(SCC(=O)Nc3ccc4c(c3)OCCO4)[nH]c2c1 | -63.2
Nc1nc(Cl)nc2c1ncn2[C@H]1C[C@H](O)[C@@H](CO)O1 | .
CC(C)(C)C(=O)/C=C(N)/C=C/c1ccccc1 | -76.2
COc1cc2[nH]c3ccccc3c2cc1C | -65
c1ccc(-n2ncc3c(NCC4CCCO4)ncnc32)cc1 (stereo not given) | -132
CN(C)c1ccc(/C=C2/SC(=O)N(CCN=C3NS(=O)(=O)c4ccccc43)C2=O)cc1 | -66
CCC(C)NC(=O)c1cc2cc3ccc(OC)cc3nc2s1 (stereo not given) | -130.7
CCC(=O)Nc1cccc(NC(=S)NC(=O)c2cccc(C)c2)c1 | -172
COc1ccc(Cc2nc(-c3ccc(NC(=O)c4cccnc4)cc3)no2)cc1 | .
Cc1ccc(/C=N/Nc2nc(Cl)c(Cl)cc2Cl)s1 | -141.5
Nc1ccc(C(=O)N/N=C2\CCCc3c2[nH]c2ccccc32)cc1 | -73
CC1CC1C(=O)Nc1nc(-c2cccs2)c(-c2cccs2)s1 (stereo not given) | -71
Cc1ccc(-c2nc(NCc3ccco3)n(S(C)(=O)=O)n2)cc1 | -72
SMILES | aSyn UTR act
Cc1ccccc1NC(=O)c1ccc2c(c1)N(C)CCS2 | -103
CC(=O)c1ccc(NC(=S)NCCc2cccc(Cl)c2)cc1 | -179
Cc1nc2ccc(NC(=O)NCCO)cc2s1 | -64
COCCN(C(=O)COC(=O)/C=C/c1ccccc1Cl)c1c(N)n(Cc2ccccc2)c(=O)[nH]c1=O | -91.9
COc1ccc2[nH]c(C(=O)NCCc3ccccc3)cc2c1 | -92
Cc1c(/C=N/Nc2ccc(C(=O)O)cc2)c2ccccc2n1C | -118.8
Cc1cccc(-n2ncc3c(N(C)C4CCCCC4)ncnc32)c1 | .
COc1ccc2nc(NC(=O)CN3CCOCC3)sc2c1 | -63.0
Cc1cc(=O)[nH]c(N/N=C/c2cc(C)n(-c3ccccc3)c2C)n1 | -63.4
C/C(=N\NC(=O)c1sccc1C)c1cccnc1 | -200.3
COc1ccc2cc3cc(C(=O)NC4CC4)sc3nc2c1 | .
COc1cc(NC(=O)/C=C/c2ccccc2[N+](=O)[O-])cc(OC)c1 | -113.6
Cc1cc(C(=O)NCc2csc(-c3ccccc3)n2)no1 | -82
O=C1C(C=NCc2ccccn2)=C(O)c2ccccc21 | -106
Cc1ccc(NC(=O)COc2ccc(Br)cc2C)cc1 | -101.8
COc1ccc(-c2cc(C(F)(F)F)nc(S(=O)(=O)CCC(=O)N3CCOCC3)n2)cc1 | -76
COc1cccc(-c2nc(-c3ccc4c(c3)NC(=O)CO4)cs2)c1 | -197.1
c1ccc(N2CCN(c3nc(-c4ccccn4)nc4ccccc34)CC2)cc1 | -78
Cc1ccc(-n2nc3ccc(NC(=O)c4ccco4)cc3n2)cc1 | -83
